Experimental data: PubChem BioAssay AID743150 (Broad Institute, 2013)
Results with a measured potency or affinity are listed apart. Calls of active or inactive are those of the source. The rule behind the calls is not given here.

Experiment: cytotoxicity in OVCAR4 cells, dose response, cytotoxicity control for PAX8 inhibitor project, cell-based, plate reader, dry powder, SA11 (AID 743150)
Conditions: series mostly up to 35 µM

Structure (SMILES) | outcome
Cc1ccccc1OCC(=O)Nc1cccc(C(=O)O)c1 | inactive
Cc1nc2sc(C(c3ccco3)N3CCN(C(c4ccccc4)c4ccccc4)CC3)c(O)n2n1 (stereo unspecified) | inactive
C[C@H]1CN([C@@H](C)CO)C(=O)Cc2cc(NC(=O)NC3CCCCC3)ccc2O[C@@H]1CN(C)Cc1ccc(-c2ccccc2)cc1 | inactive
COc1cccc(C#Cc2ccc([C@@H]3[C@@H](C#N)N(C(=O)C4CCCCC4)[C@@H]3CO)cc2)c1 | inactive
COC(=O)[C@@]1(CCS(=O)(=O)c2ccccc2)N=C(c2ccc(OCCCO)cc2)O[C@H]1c1ccccc1 | inactive
C[C@H](CO)N1C[C@H](C)[C@@H](CN(C)Cc2ccc(-c3ccccc3)cc2)Oc2ccc(NS(=O)(=O)c3ccccc3)cc2CC1=O | inactive
O=C1/C(=C/c2ccccc2)SC(=S)N1CC(=O)N1CCCCC1c1cccnc1 (stereo unspecified) | inactive
O=C(NCCc1ccccc1)c1ccc2c(c1)OCCCO2 | inactive
CCCC#Cc1ccc([C@@H]2[C@@H](C#N)N(S(=O)(=O)c3cccc(F)c3)[C@H]2CO)cc1 | inactive
O=C(N1CCCCC1)[C@@]1(CCS(=O)(=O)c2ccccc2)N=C(c2ccc(OCCCO)cc2)O[C@H]1c1ccccc1 | inactive
N#C[C@@H]1[C@@H](c2ccc(C#Cc3ccccc3F)cc2)[C@H](CO)N1C(=O)C1CCCCC1 | inactive
O=C(C[C@@H]1C[C@H]2c3cc(NS(=O)(=O)c4ccc(F)cc4)ccc3O[C@H]2[C@H](CO)O1)NCc1ccc(Cl)cc1 | inactive
COc1cccc(C#Cc2ccc([C@@H]3[C@@H](C#N)N(C(=O)C4CCCC4)[C@@H]3CO)cc2)c1 | inactive
N#C[C@H]1[C@H](c2ccc(C#CC3CCCC3)cc2)[C@@H](CO)N1C(=O)Nc1ccc(F)cc1 | inactive
Cc1ccc(S(=O)(=O)Nc2ccc3c(c2)C(=O)N([C@@H](C)CO)C[C@H](C)[C@@H](CN(C)C(=O)Nc2cccc4ccccc24)OCCCC[C@@H](C)O3)cc1 | inactive
C[C@H](CO)N1C[C@H](C)[C@H](CN(C)C(=O)Nc2ccc(-c3cccs3)cc2)OCc2cnnn2CCCC1=O | inactive

Structure (SMILES) | outcome
N#C[C@@H]1[C@H](c2ccc(C#Cc3ccc(F)cc3)cc2)[C@@H](CO)N1C(=O)Nc1ccc(F)cc1 | inactive
C[C@H](CO)N1C[C@H](C)[C@@H](CN(C)Cc2ccc(-c3ccccc3)cc2)Oc2ccc(NC(=O)C3CC3)cc2CC1=O | inactive
COCC(=O)N1[C@H](CO)[C@H](c2ccc(-c3cccnc3)cc2)[C@@H]1C#N | inactive
C[C@@H]1CN([C@@H](C)CO)S(=O)(=O)c2ccc(C#Cc3ccncc3)cc2O[C@H]1CN(C)C(=O)Nc1ccc2c(c1)OCO2 | inactive
COc1cccc(C#Cc2ccc([C@H]3[C@@H](C#N)N(C(=O)c4ccccn4)[C@@H]3CO)cc2)c1 | inactive
O=C(Nc1ccc(OCC(F)(F)C(F)F)c(C(F)(F)F)c1)c1ccccc1O | inactive
C[C@H](CO)N1C[C@H](C)[C@@H](CN(C)Cc2ccc(C(F)(F)F)cc2)Oc2ccc(NS(=O)(=O)c3ccccc3)cc2CC1=O | inactive
O=C1/C(=C/c2cccc(Br)c2)SC(=S)N1CCC(=O)N(CCO)c1ccccc1 | inactive
N#C[C@@H]1[C@@H](c2ccc(C3=CCCCC3)cc2)[C@@H](CO)N1C(=O)NC1CCCCC1 | inactive
N#C[C@H]1[C@@H](c2ccc(C#CC3CCCCC3)cc2)[C@@H](CO)N1S(=O)(=O)c1ccccc1 | inactive
CCCC#Cc1ccc([C@H]2[C@@H](C#N)N(C(=O)C3CCCCC3)[C@H]2CO)cc1 | inactive
CC(C)c1cc(C(=O)OCC(=O)N2CCN(C(=O)c3ccco3)CC2)c(O)c(C(C)C)c1 | inactive
N#C[C@H]1[C@@H](c2ccc(C#Cc3cccc(F)c3)cc2)[C@@H](CO)N1C(=O)C1CCCC1 | inactive
C[C@H](CO)N1C[C@H](C)[C@@H](CN(C)Cc2ccc(C(F)(F)F)cc2)Oc2ccc(NS(=O)(=O)c3ccc(Cl)cc3)cc2CC1=O | inactive
CC(=O)N1CCOc2ccc(S(=O)(=O)N3CCN(c4cccc(C(F)(F)F)c4)CC3)cc21 | inactive
